Screen size: about 340,000 compounds; about 6,400 (1.9%) were called active. Roughly 4% stayed inconclusive and do not appear here. The sample holds actives, similar compounds and a random draw of the others, so the mix is not that of the screen. Unmarked numbers belong to inactive results. The call rests on the fitted dose curve; in most records, active means well fitted falling curve with a large enough effect; inconclusive means small, poorly fitted or top-dose-only effect; inactive means no such curve, though single readings can be large or run the other way.

Chain of ATP-dependent Clp protease proteolytic subunit (Bacillus subtilis (strain 168)) (P80244 whole entry, looked up): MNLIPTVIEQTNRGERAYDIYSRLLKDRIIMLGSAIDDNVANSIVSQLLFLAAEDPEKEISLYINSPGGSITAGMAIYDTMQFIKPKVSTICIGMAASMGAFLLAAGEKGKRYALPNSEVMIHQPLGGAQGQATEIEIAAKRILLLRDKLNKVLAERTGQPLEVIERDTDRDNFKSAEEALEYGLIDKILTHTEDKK

This test has as its target ATP-dependent Clp protease proteolytic subunit (Bacillus subtilis (strain 168)) (UniProt P80244). Put plainly: qHTS Assay for Activators of ClpP. Further: the source files actives as falling curves though it sought activators and does not explain the sign; nearly all actives have a fitted effect of over 65% in size. The settings on record: purified B. subtilis ClpP, FRET peptide cleavage, 20 min; series mostly up to 57.5 µM; activity change, negative = active: at the top concentration. The text has this: The Clp protease proteolytic subunit (ClpP) is the core unit of the Clp complex belonging to the peptidase family S14 that hydrolyzes protein into small peptides in the presence of ATP and magnesium. It is ubiquitously expressed and is the major protease in bacteria. […] Unlike common antibiotics that simply interfere with the essential enzyme activity, ADEP binding activates the ClpP core in the absence of the regulatory Clp-ATPases leading to uncontrolled proteolysis and eventually cell death. Activators binding to the docking site on ClpP can also block formation of the ClpXP and ClpA/C-P holoenzyme complexes interfering with the normal biological functions of ClpP and thus have the potential to become new anti-microbials.
To identify activators of ClpP, a FRET based quenching reversal assay was developed using a purified B. subtilis ClpP and a decapeptide substrate (FRET-FV). The FRET-FV is tagged with a fluorescent molecule amino benzoic acid (donor) at the N-terminus and a nitrotyrosine quencher (acceptor) at the C-terminus. FRET-FV cleaves upon activation of ClpP with ADEP treatement and reverses the quenching effect of the nitrotyrosine causing an increase in fluorescence emission signal at 430nm. This assay was used to screen the Molecular Libraries Small Molecule Repository (MLSMR).
NIH Molecular Libraries Probe Production Centers Network [MLPCN]
NIH Chemical Genomics Center [NCGC]
Assay Submitter (PI): Michael Maurizi, National Cancer Institute
Two and a half microL/well of purified enzyme solution (final concentrations 10 microg/mL B. subtilis ClpP in 100 mM Tris/HCl pH8, 100 mM KCl, 0.05% low protease BSA, 2.5% glycerol, 0.01% Tween-20 buffer) was dispensed into 1536-well assay plates (Greiner, black solid, medium-binding plates) with Aurora Discovery BioRAPTR Flying Reagent Dispenser (FRD, Beckton-Dickenson). Compound solution (23 nL) was transferred to the assay plate using Kalypsys pin tool equipped with a 1536-pin tool. […] FRET signals at time 0 and after 20 min room temperature incubation were obtained using the PerkinElmer Envision plate reader with 320nm excitation and 430nm emission filters. Delta FRET value (Time 20 - Time 0) was calculated and normalized to the delta FRET value of positive control ADEP (5.8 microM final concentration) and negative control DMSO and no enzyme wells.
For orientation: In qHTS, concentration-response curves come from the screen itself.
Take `CCOC(=O)C1CCCN(C(=O)c2ccc(N(C)C)cc2)CC1` (stereo unspecified): the “activity change, negative = active” value is 0.928%. On to `COc1ccc(-c2csc(C(O)c3cccc(Cl)c3)n2)cn1` (stereo unspecified), for which the “activity change, negative = active” value is -0.133%. On the same count and under the same terms, as for `COc1ccccc1Nc1cc(C(=O)NCCCN(C)C2CCCCC2)c2ccccc2n1`, the figure is -1.71%.

With `CCOC(=O)C1=C(CCc2ccccc2)NC(=O)NC1c1ccc2ccccc2c1` (stereo unspecified), the “activity change, negative = active” value is 0.198%. Consider `CC(=O)N1CCN(c2ccc(NCc3ccc(C(C)C)cc3)cc2)CC1`, for which the “activity change, negative = active” value is -2.79%. Regarding `COc1cccc(NC(=S)NCc2ccccn2)c1`, the “activity change, negative = active” value was 1.22%.

With `Cn1c(-c2ccc(C(=O)c3ccccc3)s2)nc2ccccc21`, the Potency is 20 µM (active).

As for `COCCn1c(=NC(=O)c2ccccc2[N+](=O)[O-])sc2cc(S(C)(=O)=O)ccc21`, the “activity change, negative = active” value was 2.07%.

Consider `O=C(Nc1ccc2oc(-c3ccc4ccccc4c3)nc2c1)c1cccs1`, for which the Potency was 3.55 µM (active).

As to `CSc1ccccc1-c1nnc(-c2ccc(Cl)cc2)o1`, the Potency is 31.6 µM (active).

With `C=CCNC(=O)c1ccc2nc(-c3ccco3)c(-c3ccco3)nc2c1`, the “activity change, negative = active” value was -8.38%. Still for that read-out and setting: as for `CCCS(=O)(=O)NC(=O)C1(C)CCCN(C(=O)c2ccnc(Cl)c2)C1` (stereo unspecified), the figure is 0.891%; as for `COc1ccc(N2CCN(C(c3cc4ccc(C)cc4[nH]c3=O)c3nnnn3C3CCCC3)CC2)cc1` (stereo unspecified), -8.89%.

For `CCCOc1ccc(F)cc1-c1cc(C(=O)Nc2ccc(F)c(Cl)c2)[nH]n1`, the “activity change, negative = active” value was -24.4%.

Turning to `CN(Cc1ccccc1)C(=O)CCC1CCN(C(=O)c2ccco2)CC1`, the “activity change, negative = active” value was 1.04%. Still for that read-out and setting: with `Cc1ccc(Sc2ccc(NC(=O)c3ccc(F)cc3)cc2C#N)cc1` the figure was 4.22%. Still for that read-out and setting: as for `CCCC(=O)N1CCC1(C)C(=O)Nc1ccc(-n2cncn2)cc1` (stereo unspecified), the figure is -3.69%. Same read-out and setting: with `Cc1cc(NC(=O)CSc2nc3ccccc3n2CC(C)C)no1` the figure was -2.44%.

`CN1C(=O)c2ccc(C(=O)Nc3ccc(Br)cn3)cc2C1=O`: the “activity change, negative = active” value is -1.62%.

On to `COc1cccc(-c2ccc(C#N)c(SCC(=O)NCCc3ccc(Cl)cc3)n2)c1`, for which the Potency is 35.5 µM (active). Take `CCc1c(-c2ccc(F)cc2)ncn1Cc1cccc(-c2ccccc2)c1`: the “activity change, negative = active” value is -16.7%. On to `O=C(NNC(=O)C1CCN(c2ncccn2)CC1)c1ccccc1`, for which the “activity change, negative = active” value was -19.4%. Still for that read-out and setting: as for `NNc1nc2c(Cl)cccc2s1`, the figure is -9.24%; as for `NC(c1csc(NC(=O)Nc2ccccc2Oc2ccccc2)n1)c1ccccc1Cl` (stereo unspecified), -6.76%. Take `CCCCNC(=O)c1nc(C2CCN(S(=O)(=O)c3ccc(F)c(F)c3)CC2)oc1-c1cccc(C(F)(F)F)c1`: the “activity change, negative = active” value was -16.5%.

On to `CC1(C(=O)Nc2cccc3cccnc23)CCN1C(=O)CCC1CCCC1` (stereo unspecified), for which the “activity change, negative = active” value is -4.78%.

Take `CCOC(=O)c1ccc(Nc2cc3ccccc3c(=O)[nH]2)cc1`: the “activity change, negative = active” value is -23.8%. In the case of `CCOC(=O)[C@]12CCCC=C1N(CCC1=CCCCC1)C(=O)[C@H](CC(=O)NCCCCc1ccccc1)C2`, the “activity change, negative = active” value was 1.64%. For the compound `CCN(CC)CCNC(=O)CCCCCn1c(=O)[nH]c2cc(C(=O)OC)ccc2c1=O`, the Potency was 28.2 µM (active). For the compound `Cc1cc(=O)oc2cc(NC(=O)C(C)Oc3ccccc3)ccc12` (stereo unspecified), the Potency is 28.2 µM (active).

In the case of `O=C(Nc1ccc2nc(SCC(=O)N3CCc4ccccc43)sc2c1)c1ccccc1F`, the “activity change, negative = active” value is 1.34%. Still for that read-out and setting: as for `CCOC(=O)[C@]12CCCC=C1N(CCC1=CCCCC1)C(=O)[C@H](CC(=O)N1CCOCC1)C2`, the figure is -2.91%.

For `O=C(NCC(F)(F)F)c1ccc(S(=O)(=O)NCCc2ccc3c(c2)OCCO3)cc1`, the “activity change, negative = active” value is 1.64%. Turning to `N#Cc1ccc(C(C(=O)NCc2ccccc2)n2c(=O)c(-c3ccco3)nc3ccccc32)cc1` (stereo unspecified), the “activity change, negative = active” value was 3.44%. As to `COCCn1nnnc1C(c1ccccc1Cl)N1CCN(c2ccccc2OC)CC1` (stereo unspecified), the “activity change, negative = active” value is 16.9%. On the same count and under the same terms, with `Cc1cc(=O)oc2cc(OC(C)C(=O)Nc3ccc(N4CCOCC4)cc3)ccc12` (stereo unspecified) the figure was -12.2%; with `COc1cccc(S(=O)(=O)NCc2ccc(C(=O)NCc3ccccn3)cc2)c1`, -0.597%. Consider `Cc1ccc(-c2ccnc3nc(Sc4ncc(C(F)(F)F)cc4Cl)nn23)cc1`, for which the Potency is 7.08 µM (active).

As for `O=C(Nc1ccc2nc(SCC(=O)N3CCCc4ccccc43)sc2c1)c1ccc(F)cc1`, the Potency is 28.2 µM (active). As for `CC(C)Oc1ccc(CN2CCC2(C)C(=O)NCc2ccc(C(F)(F)F)cc2)cc1` (stereo unspecified), the “activity change, negative = active” value is 3.39%. Turning to `CCOc1ccc(NC(=O)N(CCC(C)C)C(C)c2ccco2)cc1` (stereo unspecified), the Potency is 28.2 µM (active). For `COc1ccc(-n2nnnc2-c2nc3ccccc3s2)cc1`, the Potency was 28.2 µM (active). Turning to `CCc1nc2ccc(C(=O)N3CCC(O)(Cc4ccccc4)CC3)cn2c1N(C)C(=O)Cc1ccccc1`, the “activity change, negative = active” value was -3.8%. The same measure, in the same setting: with `Cc1cc2oc(=O)cc(CN(C)Cc3ccccc3)c2cc1Cl` the figure was -7.02%. On the same count and under the same terms, as for `COc1ccc(S(=O)(=O)N2CCCCC2c2cc(C(=O)NCc3ccc(F)cc3)no2)cc1` (stereo unspecified), the figure is 0.0963%. As to `CCOc1ccc(NC(=O)CSc2nnc3c(n2)[nH]c2ccc(S(=O)(=O)N4CCOCC4)cc23)cc1`, the “activity change, negative = active” value was 9.8%. The same measure, in the same setting: as for `CC1(c2ccccc2)CC(C)(C)N(C(=O)c2cc([N+](=O)[O-])cc([N+](=O)[O-])c2)c2ccccc21` (stereo unspecified), the figure is 0.813%; as for `CCOc1ccc(-c2cc3nc(C4CCN(C(=O)OC(C)(C)C)CC4)c(C(=O)Nc4cccc(CC)c4)cn3n2)cc1`, 4.44%. On the same count and under the same terms, as for `O=c1c2[nH]c3ccc(Cl)cc3c2ncn1Cc1ccccn1`, the figure is -14.7%.

For `CCCNC(=O)C1(C)CCN(C(=O)c2ccccc2OC(F)(F)F)C1` (stereo unspecified), the “activity change, negative = active” value was 2.38%. Turning to `CC(C)(C)c1cc(=O)n2c(nc3ccccc32)[nH]1`, the Potency was 15.8 µM (active).

Values taken from PubChem BioAssay AID651965 (National Center for Advancing Translational Sciences (NCATS), 2013).
